Test results: PMC7862700, “An all-to-all approach to the identification of sequence-specific readers for epigenetic DNA modifications on cytosine”

Legend:
Experiment in all cases: DAPPL (digital affinity profiling via proximity ligation, sequencing); 10 mM Tris-HCl pH 7.5, 50 mM NaCl, 1 mM DTT, 4% glycerol, room temperature, 30 min; GST-TFs on glutathione beads, 16-mer random dsDNA library, 0.1% formaldehyde crosslink after washing; high values mean tight binding
Conditions in all cases: protein: recombinant; tags: N-terminal GST; dsDNA, one strand shown
FLI1 = molecular target: T1, FLI1 (Homo sapiens, UniProt Q01543 1-452)
T1 sequence: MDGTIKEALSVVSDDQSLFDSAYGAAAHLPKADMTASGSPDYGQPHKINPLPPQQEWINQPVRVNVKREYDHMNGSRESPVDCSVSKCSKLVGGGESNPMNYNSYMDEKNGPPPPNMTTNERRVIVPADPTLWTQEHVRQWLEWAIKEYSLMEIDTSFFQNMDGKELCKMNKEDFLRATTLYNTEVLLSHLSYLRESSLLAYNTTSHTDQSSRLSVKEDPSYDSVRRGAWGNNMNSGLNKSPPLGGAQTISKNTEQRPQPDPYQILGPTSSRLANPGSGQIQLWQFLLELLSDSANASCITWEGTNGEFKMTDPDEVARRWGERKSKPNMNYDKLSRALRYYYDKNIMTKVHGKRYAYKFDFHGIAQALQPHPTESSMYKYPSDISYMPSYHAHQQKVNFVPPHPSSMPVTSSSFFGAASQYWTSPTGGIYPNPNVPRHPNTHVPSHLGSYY
Summary of the method: (§1)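 Pools were built from human transcription factors expressed in yeast as GST fusions, captured on glutathione beads and DNA-barcoded, along with a tag-only sample. Incubation with 200 nmole of a 16-mer random double-stranded DNA library lasted 30 min at room temperature in Tris/NaCl/DTT/glycerol buffer, and was followed by washing, 0.1% formaldehyde crosslinking, proximity ligation, PCR amplification and Illumina NextSeq500 sequencing. Binding signal is the quotient of each hexamer's read frequency for a factor and its frequency for the tag-only sample.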

ELK1 = molecular target: T2, ELK1 (Homo sapiens, UniProt P19419 1-428)
T2 sequence: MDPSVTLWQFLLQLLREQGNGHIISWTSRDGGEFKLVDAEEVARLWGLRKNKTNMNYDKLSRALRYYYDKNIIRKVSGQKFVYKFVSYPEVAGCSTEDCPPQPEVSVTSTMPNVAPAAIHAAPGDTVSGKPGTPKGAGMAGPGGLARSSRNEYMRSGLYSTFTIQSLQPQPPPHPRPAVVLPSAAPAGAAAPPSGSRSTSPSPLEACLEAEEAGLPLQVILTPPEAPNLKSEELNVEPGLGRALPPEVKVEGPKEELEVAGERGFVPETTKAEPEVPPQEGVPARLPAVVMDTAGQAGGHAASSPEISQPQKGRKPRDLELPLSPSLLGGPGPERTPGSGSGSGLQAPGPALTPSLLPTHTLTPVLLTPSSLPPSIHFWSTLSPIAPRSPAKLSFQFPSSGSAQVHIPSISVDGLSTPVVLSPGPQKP
Summary of the method: as §1

GABPA = molecular target: T3, GABPA (Homo sapiens, UniProt Q06546 1-454)
T3 sequence: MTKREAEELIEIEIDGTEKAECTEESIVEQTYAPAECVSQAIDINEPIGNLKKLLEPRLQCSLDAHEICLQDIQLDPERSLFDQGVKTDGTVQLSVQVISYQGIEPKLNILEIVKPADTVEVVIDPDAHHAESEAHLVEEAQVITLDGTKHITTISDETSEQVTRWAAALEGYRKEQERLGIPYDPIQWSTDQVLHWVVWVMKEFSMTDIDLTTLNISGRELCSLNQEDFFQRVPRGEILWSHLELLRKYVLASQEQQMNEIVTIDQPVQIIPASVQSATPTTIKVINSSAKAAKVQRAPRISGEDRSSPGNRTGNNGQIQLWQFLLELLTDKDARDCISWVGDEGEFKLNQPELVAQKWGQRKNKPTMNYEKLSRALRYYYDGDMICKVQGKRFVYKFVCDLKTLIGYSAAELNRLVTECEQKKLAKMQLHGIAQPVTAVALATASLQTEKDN
Summary of the method: as §1

ERG = molecular target: T4, ERG (Homo sapiens, UniProt P11308 1-479)
T4 sequence: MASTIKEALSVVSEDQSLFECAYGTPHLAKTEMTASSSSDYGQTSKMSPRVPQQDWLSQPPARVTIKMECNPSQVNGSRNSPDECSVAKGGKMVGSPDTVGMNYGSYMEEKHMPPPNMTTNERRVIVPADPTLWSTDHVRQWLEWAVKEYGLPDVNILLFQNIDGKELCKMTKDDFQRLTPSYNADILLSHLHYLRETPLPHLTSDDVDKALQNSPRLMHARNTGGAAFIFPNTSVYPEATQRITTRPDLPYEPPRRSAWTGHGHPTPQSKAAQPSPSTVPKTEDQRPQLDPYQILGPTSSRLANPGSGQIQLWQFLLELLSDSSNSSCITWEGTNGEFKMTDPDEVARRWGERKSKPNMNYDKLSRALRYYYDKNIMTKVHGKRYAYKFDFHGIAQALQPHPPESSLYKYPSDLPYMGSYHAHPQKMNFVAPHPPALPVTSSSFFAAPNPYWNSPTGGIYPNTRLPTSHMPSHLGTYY
Summary of the method: as §1

ELF1 = ELF1 (Homo sapiens, UniProt P32519 1-619)
Summary of the method: as §1

EHF = molecular target: T5, EHF (Homo sapiens, UniProt Q9NZC4 1-300)
T5 sequence: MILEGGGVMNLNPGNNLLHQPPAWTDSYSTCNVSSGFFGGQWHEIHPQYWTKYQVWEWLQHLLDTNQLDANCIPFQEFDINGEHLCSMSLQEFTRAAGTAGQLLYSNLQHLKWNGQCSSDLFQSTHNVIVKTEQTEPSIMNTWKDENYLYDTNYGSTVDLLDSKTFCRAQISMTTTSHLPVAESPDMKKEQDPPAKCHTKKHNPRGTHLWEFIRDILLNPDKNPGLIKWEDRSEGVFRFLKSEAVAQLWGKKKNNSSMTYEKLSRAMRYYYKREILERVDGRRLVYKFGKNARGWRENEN
Summary of the method: as §1

SPI1 = SPI1 (Homo sapiens, UniProt P17947 1-270)
Summary of the method: as §1

SPIB = SPIB (Homo sapiens, UniProt Q01892 1-262)
Summary of the method: as §1

ETV5 = ETV5 (Homo sapiens, UniProt P41161 1-510)
Summary of the method: as §1

ELF4 = ELF4 (Homo sapiens, UniProt Q99607 1-663)
Summary of the method: as §1

ELF3 = molecular target: T6, ELF3 (Homo sapiens, UniProt P78545 1-371)
T6 sequence: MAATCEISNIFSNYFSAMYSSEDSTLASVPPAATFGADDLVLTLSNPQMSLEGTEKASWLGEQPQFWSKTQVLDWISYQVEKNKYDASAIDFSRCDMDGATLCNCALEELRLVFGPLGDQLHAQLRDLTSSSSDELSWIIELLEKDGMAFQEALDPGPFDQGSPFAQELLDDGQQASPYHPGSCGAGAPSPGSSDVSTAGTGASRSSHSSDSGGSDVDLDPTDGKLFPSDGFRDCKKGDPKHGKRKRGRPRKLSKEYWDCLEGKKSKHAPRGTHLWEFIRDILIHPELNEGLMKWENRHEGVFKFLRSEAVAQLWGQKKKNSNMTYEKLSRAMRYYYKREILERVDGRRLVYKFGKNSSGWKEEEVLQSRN
Summary of the method: as §1

ETV1 = ETV1 (Homo sapiens, UniProt P50549 1-477)
Summary of the method: as §1

ERF = molecular target: T7, ERF (Homo sapiens, UniProt P50548 1-548)
T7 sequence: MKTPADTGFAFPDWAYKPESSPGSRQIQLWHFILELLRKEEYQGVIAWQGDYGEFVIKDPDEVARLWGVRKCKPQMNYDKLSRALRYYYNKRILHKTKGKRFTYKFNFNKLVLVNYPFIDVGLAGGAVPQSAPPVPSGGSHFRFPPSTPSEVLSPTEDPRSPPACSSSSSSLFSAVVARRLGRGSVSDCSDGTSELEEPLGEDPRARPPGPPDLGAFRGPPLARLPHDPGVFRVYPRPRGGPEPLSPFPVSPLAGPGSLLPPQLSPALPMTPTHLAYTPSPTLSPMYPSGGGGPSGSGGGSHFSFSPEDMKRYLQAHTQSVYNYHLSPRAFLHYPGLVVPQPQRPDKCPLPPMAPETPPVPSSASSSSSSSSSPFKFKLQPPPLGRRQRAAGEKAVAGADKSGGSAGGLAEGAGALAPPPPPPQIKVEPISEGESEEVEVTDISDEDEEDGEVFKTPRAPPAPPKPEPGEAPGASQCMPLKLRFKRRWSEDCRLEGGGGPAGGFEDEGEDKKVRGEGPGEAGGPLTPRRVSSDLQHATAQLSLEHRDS
Summary of the method: as §1

ETV3L = molecular target: T8, ETV3L (Homo sapiens, UniProt Q6ZN32 1-361)
T8 sequence: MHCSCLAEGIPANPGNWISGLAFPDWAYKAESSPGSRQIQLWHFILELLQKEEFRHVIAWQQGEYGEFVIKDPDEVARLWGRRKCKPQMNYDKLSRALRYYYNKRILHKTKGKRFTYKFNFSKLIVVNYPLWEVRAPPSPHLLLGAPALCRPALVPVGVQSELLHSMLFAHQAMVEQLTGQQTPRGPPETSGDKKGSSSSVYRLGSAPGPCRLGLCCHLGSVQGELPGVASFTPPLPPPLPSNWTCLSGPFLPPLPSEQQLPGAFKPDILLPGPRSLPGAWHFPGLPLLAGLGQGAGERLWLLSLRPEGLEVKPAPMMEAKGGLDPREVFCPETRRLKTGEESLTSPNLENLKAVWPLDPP
Summary of the method: as §1

ETS2 = molecular target: T9, ETS2 (Homo sapiens, UniProt P15036 1-469)
T9 sequence: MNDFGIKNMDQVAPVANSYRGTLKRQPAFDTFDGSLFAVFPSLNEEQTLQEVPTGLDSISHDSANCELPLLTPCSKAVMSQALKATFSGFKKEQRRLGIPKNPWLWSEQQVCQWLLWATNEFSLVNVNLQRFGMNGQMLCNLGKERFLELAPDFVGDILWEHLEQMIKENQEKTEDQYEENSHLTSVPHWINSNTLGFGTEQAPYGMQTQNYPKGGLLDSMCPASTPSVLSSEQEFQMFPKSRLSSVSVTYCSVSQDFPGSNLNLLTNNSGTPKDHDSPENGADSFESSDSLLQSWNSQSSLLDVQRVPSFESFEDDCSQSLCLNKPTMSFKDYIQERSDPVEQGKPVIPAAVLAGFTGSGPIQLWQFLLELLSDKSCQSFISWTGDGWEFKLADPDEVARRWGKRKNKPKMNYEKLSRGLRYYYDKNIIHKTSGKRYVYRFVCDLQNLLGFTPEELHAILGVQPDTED
Summary of the method: as §1

ETV7 = molecular target: T10, ETV7 (Homo sapiens, UniProt Q9Y603 1-341)
T10 sequence: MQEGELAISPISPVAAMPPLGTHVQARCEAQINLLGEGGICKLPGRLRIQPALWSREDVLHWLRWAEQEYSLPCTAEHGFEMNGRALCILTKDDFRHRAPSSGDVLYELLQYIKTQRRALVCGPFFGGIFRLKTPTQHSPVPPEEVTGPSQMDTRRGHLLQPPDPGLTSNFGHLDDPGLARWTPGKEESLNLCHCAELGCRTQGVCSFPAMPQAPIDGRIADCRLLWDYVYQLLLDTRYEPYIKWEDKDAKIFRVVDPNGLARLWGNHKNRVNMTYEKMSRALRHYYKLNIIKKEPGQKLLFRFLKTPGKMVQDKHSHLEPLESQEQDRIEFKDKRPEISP
Summary of the method: as §1

ETV6 = ETV6 (Homo sapiens, UniProt P41212 1-452)
Summary of the method: as §1

Sequence of ELF1 (P32519 whole entry): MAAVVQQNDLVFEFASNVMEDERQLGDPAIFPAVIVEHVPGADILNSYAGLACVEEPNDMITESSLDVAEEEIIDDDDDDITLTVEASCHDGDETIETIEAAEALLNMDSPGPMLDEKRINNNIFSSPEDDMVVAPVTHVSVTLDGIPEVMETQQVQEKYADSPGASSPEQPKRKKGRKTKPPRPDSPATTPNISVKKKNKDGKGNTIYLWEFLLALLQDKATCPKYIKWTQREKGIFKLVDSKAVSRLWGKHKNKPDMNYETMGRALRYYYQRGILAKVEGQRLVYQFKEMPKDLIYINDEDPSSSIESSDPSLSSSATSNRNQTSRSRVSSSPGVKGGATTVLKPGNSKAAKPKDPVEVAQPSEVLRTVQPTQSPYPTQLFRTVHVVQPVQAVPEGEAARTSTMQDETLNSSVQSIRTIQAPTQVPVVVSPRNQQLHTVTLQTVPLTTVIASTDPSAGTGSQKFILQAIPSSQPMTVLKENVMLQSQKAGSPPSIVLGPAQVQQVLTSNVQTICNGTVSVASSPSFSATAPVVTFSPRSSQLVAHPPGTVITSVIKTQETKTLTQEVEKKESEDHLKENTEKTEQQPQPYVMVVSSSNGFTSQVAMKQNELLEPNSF
Sequence of SPIB (Q01892 whole entry): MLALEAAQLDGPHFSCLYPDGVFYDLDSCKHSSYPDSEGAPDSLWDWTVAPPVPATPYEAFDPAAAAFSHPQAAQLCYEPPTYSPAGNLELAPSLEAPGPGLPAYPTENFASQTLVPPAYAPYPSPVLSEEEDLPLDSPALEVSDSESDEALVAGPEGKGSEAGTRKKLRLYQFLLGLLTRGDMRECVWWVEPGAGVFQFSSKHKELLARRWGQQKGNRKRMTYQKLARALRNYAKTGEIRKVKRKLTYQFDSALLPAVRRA
Sequence of ELF4 (Q99607 whole entry): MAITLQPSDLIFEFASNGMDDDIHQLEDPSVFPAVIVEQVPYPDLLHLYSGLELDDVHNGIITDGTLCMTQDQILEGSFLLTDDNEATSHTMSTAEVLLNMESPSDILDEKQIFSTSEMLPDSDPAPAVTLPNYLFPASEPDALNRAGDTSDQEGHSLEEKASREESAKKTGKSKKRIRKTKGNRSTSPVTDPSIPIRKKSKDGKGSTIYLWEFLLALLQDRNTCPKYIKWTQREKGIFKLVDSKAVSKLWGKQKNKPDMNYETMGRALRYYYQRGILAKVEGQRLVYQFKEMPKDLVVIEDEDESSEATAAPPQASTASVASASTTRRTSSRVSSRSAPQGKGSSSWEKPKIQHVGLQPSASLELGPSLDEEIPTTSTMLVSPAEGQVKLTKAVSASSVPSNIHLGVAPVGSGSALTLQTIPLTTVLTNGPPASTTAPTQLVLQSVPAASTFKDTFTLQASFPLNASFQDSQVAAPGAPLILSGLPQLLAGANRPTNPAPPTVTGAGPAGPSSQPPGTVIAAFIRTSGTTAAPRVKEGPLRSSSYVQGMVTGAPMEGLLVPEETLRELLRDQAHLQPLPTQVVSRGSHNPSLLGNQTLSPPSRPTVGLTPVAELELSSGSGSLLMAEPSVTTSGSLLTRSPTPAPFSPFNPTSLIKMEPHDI
Sequence of ETV1 (P50549 whole entry): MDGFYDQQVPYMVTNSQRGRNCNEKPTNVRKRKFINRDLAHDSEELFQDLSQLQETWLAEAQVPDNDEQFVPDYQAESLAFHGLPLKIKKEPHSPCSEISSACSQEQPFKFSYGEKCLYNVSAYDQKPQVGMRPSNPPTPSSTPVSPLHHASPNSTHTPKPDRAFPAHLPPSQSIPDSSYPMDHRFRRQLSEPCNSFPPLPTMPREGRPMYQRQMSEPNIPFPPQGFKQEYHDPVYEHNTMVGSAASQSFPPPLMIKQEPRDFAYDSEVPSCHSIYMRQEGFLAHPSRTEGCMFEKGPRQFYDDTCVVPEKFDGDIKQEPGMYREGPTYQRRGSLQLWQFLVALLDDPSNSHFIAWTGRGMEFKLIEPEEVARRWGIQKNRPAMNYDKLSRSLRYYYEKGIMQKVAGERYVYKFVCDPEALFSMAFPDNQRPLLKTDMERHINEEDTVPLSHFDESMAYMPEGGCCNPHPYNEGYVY
Sequence of ETV6 (P41212 whole entry): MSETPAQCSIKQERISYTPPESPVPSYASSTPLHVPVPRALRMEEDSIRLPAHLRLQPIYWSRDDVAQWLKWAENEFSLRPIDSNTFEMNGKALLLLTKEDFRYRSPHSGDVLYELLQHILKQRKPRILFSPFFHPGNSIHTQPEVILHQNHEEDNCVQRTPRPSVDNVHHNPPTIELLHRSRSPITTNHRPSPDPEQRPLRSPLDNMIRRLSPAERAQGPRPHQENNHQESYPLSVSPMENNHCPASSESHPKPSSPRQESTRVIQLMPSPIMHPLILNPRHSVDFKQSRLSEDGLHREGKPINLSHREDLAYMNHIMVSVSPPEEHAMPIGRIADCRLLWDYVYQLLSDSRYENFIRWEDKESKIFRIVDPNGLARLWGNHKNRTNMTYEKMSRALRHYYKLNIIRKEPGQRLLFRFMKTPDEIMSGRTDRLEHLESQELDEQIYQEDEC
Sequence of ETV5 (P41161 whole entry): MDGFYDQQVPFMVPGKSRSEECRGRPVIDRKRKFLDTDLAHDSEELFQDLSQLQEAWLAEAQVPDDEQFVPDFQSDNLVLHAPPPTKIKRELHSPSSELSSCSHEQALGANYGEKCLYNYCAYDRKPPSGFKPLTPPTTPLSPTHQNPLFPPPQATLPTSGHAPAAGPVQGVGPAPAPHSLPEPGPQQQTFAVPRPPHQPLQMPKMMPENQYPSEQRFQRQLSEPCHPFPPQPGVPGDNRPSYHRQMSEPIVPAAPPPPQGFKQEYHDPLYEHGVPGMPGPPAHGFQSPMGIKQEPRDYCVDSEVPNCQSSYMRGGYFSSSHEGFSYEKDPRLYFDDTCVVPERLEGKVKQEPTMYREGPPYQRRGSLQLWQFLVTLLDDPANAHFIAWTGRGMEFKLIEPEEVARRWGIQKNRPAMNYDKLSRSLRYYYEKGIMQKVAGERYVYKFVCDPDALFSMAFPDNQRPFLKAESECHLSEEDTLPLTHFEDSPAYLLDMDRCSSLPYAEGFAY

For AGTATG, the binding signal (FLI1) was 1.05 fold enrichment (6-mer frequency, TF over GST control), the binding signal (ELK1) was 1.01 fold enrichment (6-mer frequency, TF over GST control) and the binding signal (GABPA) was 1.03 fold enrichment (6-mer frequency, TF over GST control). For the same sequence, the binding signal (ERG) was 1 fold enrichment (6-mer frequency, TF over GST control), the binding signal (ELF1) was 1.04 fold enrichment (6-mer frequency, TF over GST control) and the binding signal (EHF) was 1.11 fold enrichment (6-mer frequency, TF over GST control). The binding signal (SPI1) was 1.08 fold enrichment (6-mer frequency, TF over GST control), the binding signal (SPIB) was 1.11 fold enrichment (6-mer frequency, TF over GST control) and the binding signal (ETV5) was 1.02 fold enrichment (6-mer frequency, TF over GST control). The binding signal (ELF4) was 1.04 fold enrichment (6-mer frequency, TF over GST control), the binding signal (ELF3) was 1.08 fold enrichment (6-mer frequency, TF over GST control) and the binding signal (ETV1) was 1.02 fold enrichment (6-mer frequency, TF over GST control). The binding signal (ERF) was 1.02 fold enrichment (6-mer frequency, TF over GST control), the binding signal (ETV3L) was 1.13 fold enrichment (6-mer frequency, TF over GST control) and the binding signal (ETS2) was 1.09 fold enrichment (6-mer frequency, TF over GST control). The binding signal (ETV7) was 1.12 fold enrichment (6-mer frequency, TF over GST control) and the binding signal (ETV6) was 1 fold enrichment (6-mer frequency, TF over GST control).
